Here are results for 40 compounds from PubChem BioAssay (NCI).

The panel holds about 83,000 compounds, 20% with a hit somewhere; the sample as a whole holds those more often.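 Negative percent growth values reflect cell death: -40 means 40% of the cells present at the start died, and -100 means all died.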 Values without a mark were called inactive. The source made the active and inactive calls.

The experiment relates to SNB-75 CNS. Description: NCI-60 one-dose screen, 48 h (100 = growth as untreated, 0 = no growth, -100 = all killed). The note with it: 10 µM unless noted. Here is the method:
Growth inhibition of the SNB-75 human tumor cell line is measured as a screen for anti-cancer activity. Cells are grown in 96 well plates and exposed to the test compound for 48 hours. Compounds are tested at a single concentration, which is 10^-5 M for most compounds. The reported endpoint is percent growth (GI% or GIPRCNT), where numbers from 0 - 100% represent growth inhibition, and numbers from -100% - 0 represent cell death. For example, a value of 40 represents 60% growth inhibition. A value of 0 means no net growth occurred over the course of the experiment. A value of -40 indicates 40% of cells at the beginning of the experiment died by the end of the experiment. A value of -100 means all cells are dead at the end of the experiment.
NCI-60 Human Tumor Cell Lines Screen was performed using the standard one-dose NCI protocol, which is described in more detail at https://dtp.cancer.gov/discovery_development/nci-60/default.htm.
Compounds with GIPRCNT values below 10 were considered active. Activity score was based on GIPRCNT using the following formula: […]
Score is 0 for GIPRCNT values of 100 or above, 50 for GIPRCNT values of 0, and 100 for GIPRCNT values of -100.
For the compound `Cn1cc(-c2noc(-c3cn(C)c4ncc(F)cc34)n2)c2cc(Cl)ccc21`, the growth was -24.2% (active).

`O=C(N/N=C/c1c(Cl)cccc1Cl)c1cccc(Nc2ccnc(C(F)(F)F)c2)c1`: the growth was 93.7%.

As to `N#C/C(C(=O)c1ccccc1)=C1/C(=O)Nc2ccc(F)cc21`, the growth was 78.3%.

Consider `C[C@]12CCc3nc(Nc4ccccc4)sc3C1=CC[C@@H]1[C@@H]2CC[C@]2(C)/C(=N/NC(N)=S)CC[C@@H]12`, for which the growth is 35.3%.

`COC(=O)c1c(C)[nH]c(/C=C2\N=C(c3ccc[nH]3)C=C2OC)c1C`: the growth was -23.3% (active).

Turning to `C[n+]1c2ccccc2nc2c(N)cc(N)cc21`, the growth is 75.2%.

Regarding `COc1ncc(-c2ccc3nccc(C#CCCCCC(=O)NO)c3c2)cc1NS(=O)(=O)c1ccc(F)cc1F`, the growth was -15.3% (active).

Regarding `COc1ccc(-c2nc3ccccn3c2/C=C/C(=O)c2cc(OC)c(OC)c(OC)c2)cc1OC`, the growth was 46.1%.

Consider `FC(F)(F)c1ccc2c(c1)Sc1ccccc1N2`, for which the growth is 89%.

For the compound `Cc1nn(-c2ccccc2)c(N2CCOCC2)c1-c1nc2ccc([N+](=O)[O-])cc2[nH]1`, the growth was 95.7%.

On to `O=S(=O)(NCCNc1nccc(-c2c(-c3cccc(F)c3)nc3occn23)n1)c1ccc(C(F)(F)F)cc1`, for which the growth was 59.6%.

As for `CC(C)CCSC1=CC(=O)c2ccccc2C1=O`, the growth is 7.99% (active).

For `C[n+]1cccc(NC(=O)c2ccc3ccc4ccc(C(=O)Nc5ccc[n+](C)c5)nc4c3n2)c1`, the growth was 12.8%.

Turning to `O=c1[nH]cnc2c1ccn2C1OC(CO)C(O)C1O` (stereo not given), the growth is 74.6%.

`O=C1C(Cl)=C(Nc2ccc3cn[nH]c3c2)C(=O)c2ccccc21`: the growth is -84.5% (active).

`CC(C)C1=NOC(=O)C1=Cc1cn(-c2ccccc2)nc1-c1ccc(Br)cc1`: the growth is 65.6%.

As to `COc1cc(C)cc2oc3oc(=O)c(-c4nc5ccccc5s4)cc3c(=O)c12`, the growth is 79.3%.

On to `CN(C)CCOc1ccc(/C(=C(/CCCl)c2ccccc2)c2ccccc2)cc1`, for which the growth was 36.8%.

Consider `O=C(C[n+]1ccn(CC(OCc2ccc(Cl)cc2Cl)c2ccc(Cl)cc2Cl)c1)c1ccc(F)cc1` (stereo not given), for which the growth is -99% (active).

With `O=C1CC(C(F)(F)F)Cc2nc3ccc(Br)cc3cc21` (stereo not given), the growth is 78.5%.

With `CCOC(=O)c1nn(C2CCCCO2)c2ccc(NC(=O)CSc3nc4ccccc4c(=O)[nH]3)cc12` (stereo not given), the growth was 68.5%.

On to `O=C1COCCN1c1ccc(NCc2cn(Cc3cccc4ccccc34)c3ccccc23)cc1`, for which the growth is 79.6%.

Consider `COc1cc(-c2nc(SCCC(C)C)nc(Nc3ccccc3)c2C#N)cc(OC)c1OC`, for which the growth is 66.8%.

As to `O=[N+]([O-])c1cc(CCl)ccc1OCCBr`, the growth is 86.6%.

Regarding `C#CCC(C(=O)OCC)C(=O)OCC`, the growth is 90.5%.

For the compound `COc1ccc2c(c1)C(C)Cc1c(Cl)nc(C)nc1N2C` (stereo not given), the growth is 39.3%.

Consider `Cc1cc(N2CCCCCC2)nc(N2CCN(CC(=O)Nc3ccc4c(ccn4Cc4ccccc4)c3)CC2)n1`, for which the growth was 69.6%.

For the compound `COc1cccc(-c2[nH]c(=S)ncc2C(=O)c2ccccc2)c1`, the growth was 66.6%.

As for `C/C=C/C1OC23CCCCC2C(C#N)(C(=N)O3)C1(C#N)C#N` (stereo not given), the growth is 85.9%.

Regarding `CCn1cc(-c2[nH]c(=S)ncc2-c2ccc(Cl)cc2)c(-c2ccc(Br)cc2)n1`, the growth is 99.1%.

As to `C#C[C@]1(O)CC[C@H]2[C@@H]3CC=C4c5nc(Nc6ncccn6)sc5CC[C@]4(C)[C@H]3CC[C@@]21C`, the growth is -7.12% (active).

In the case of `N/C(=N\c1nc2ccccc2[nH]1)NC(=O)Cc1cccc2ccccc12`, the growth was 87.5%.

For the compound `CCN(CC)c1ccc2cc(C(Nc3ccc(Cl)cc3)c3nnnn3C(C)(C)C)c(=O)oc2c1` (stereo not given), the growth is 68.5%.

In the case of `O=C(Nc1ccc(Oc2ccc(F)cc2)c(Cl)c1)c1cnccn1`, the growth was 47.7%.

In the case of `CC1(C)C(=O)/C(=C\c2ccco2)C[C@]2(C)[C@H]3CC=C4[C@@H]5C[C@](C)(C(=O)O)CC[C@]5(C)CC[C@@]4(C)[C@]3(C)CC[C@@H]12`, the growth was -82.5% [100 µM] (active).

Regarding `CCCCC1COc2cccc3c2N1C=C/C3=C\C(=O)n1ccc2ccccc21` (stereo not given), the growth was 14.5%.

Regarding `CC(=O)Nc1ccc(C=Nc2ccc3ccccc3c2)cc1`, the growth was 77.7%.

Take `C=C(CN=[N+]=[N-])[C@@H]1CC[C@]2(C)[C@H](CC[C@@H]3[C@H]4[C@H]5OC(=O)[C@@]4(CCC5(C)C)CC[C@]32C)[C@@]1(C)CCC#N`: the growth is 89.6% [100 µM].

Take `COC(=O)[C@]1(C)CC[C@]2(C)CC[C@]3(C)C(=CC(=O)[C@@H]4[C@@]5(C)CCC(=O)NC(C)(C)[C@@H]5CC[C@]43C)[C@@H]2C1`: the growth was -83.3% [100 µM] (active).

On to `CCOC(=O)COc1ccc2c(c1)O/C(=C\c1ccc(O)cc1)C2=O`, for which the growth was 87.7%.
